Several values for one entry are separate records, joined by “and”; a condition that tells them apart may be missing. Equal entries are not always repeated. Some structures have more than one record in an assay (separate samples or runs), and their calls can disagree. Activity calls are given as the source filed them. How the source made its calls: active means hit-call score of the fitted dose curve at least 0.9, where 1 is the maximum; inactive means score below 0.9.
Experiments:
[1] = read-out: Monocyte Chemoattractant Protein-1 (MCP1), CCL2 (gene 6347); assay: BSK_BF4T_MCP1: BioMAP Diversity Plus: BF4T Assay for Monocyte Chemoattractant Protein-1 (MCP1) Biomarker Activity (AID 2284259); details: primary human bronchial epithelial cells with fibroblasts
Summary of the method: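 Co-culture of bronchial epithelial cells and dermal fibroblasts dosed with chemical; MCP-1 measured by ELISA 24 h later. Activity fitted in positive direction versus DMSO; cytotoxicity checked by SRB staining in parallel cultures.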

[2] = read-out: Intercellular Adhesion Molecule 1 (ICAM1), ICAM1 (gene 3383); assay: BSK_BF4T_ICAM1: BioMAP Diversity Plus: BF4T Assay for Intercellular Adhesion Molecule 1 (ICAM1) Biomarker Activity (AID 2284260); details: primary human bronchial epithelial cells with fibroblasts
Summary of the method: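 Co-culture of human bronchial epithelial cells and dermal fibroblasts exposed 24 h to chemical; cell-surface ICAM-1 quantified by ELISA. Parallel SRB total-protein staining assessed cytotoxicity; activity fitted relative to DMSO.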

[3] = read-out: Interleukin-8 (IL8), CXCL8 (gene 3576); assay: BSK_MyoF_IL8: BioMAP Diversity Plus: MyoF Assay for Interleukin-8 (IL8) Biomarker Activity (AID 2284261); details: primary human lung fibroblasts
Summary of the method: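 IL-8 levels were measured by ELISA in human lung fibroblasts harvested 24 h after compound addition. Responses were analysed as gain of signal over the DMSO baseline.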

CD90, THY1 (gene 7070) = assay: BSK_BF4T_CD90: BioMAP Diversity Plus: BF4T Assay for CD90 Biomarker Activity (AID 2284262); details: primary human bronchial epithelial cells with fibroblasts
Summary of the method: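 Co-culture of human bronchial epithelial cells and dermal fibroblasts, 24 h compound exposure. Cell-surface CD90 measured by ELISA relative to DMSO; parallel SRB total-protein staining for cytotoxicity.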

[4] = read-out: Interleukin-8 (IL8), CXCL8 (gene 3576); assay: BSK_BF4T_IL8: BioMAP Diversity Plus: BF4T Assay for Interleukin-8 (IL8) Biomarker Activity (AID 2284263); details: primary human bronchial epithelial cells with fibroblasts
Summary of the method: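 Human bronchial epithelial cells with dermal fibroblasts co-culture; IL-8 measured by ELISA 24 hours after dosing, fitted vs DMSO. Cytotoxicity tracked in parallel cultures by SRB total-protein staining.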

Decorin, DCN (gene 1634) = assay: BSK_MyoF_Decorin: BioMAP Diversity Plus: MyoF Assay for Decorin Biomarker Activity (AID 2284265); details: primary human lung fibroblasts
Summary of the method: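 Compound is added to lung fibroblast cultures; cells incubate 24 h; decorin is then measured by ELISA; the response is analysed upward against DMSO controls.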

[5] = BSK_MyoF_SRB: Viability Assessment in the BioMAP Diversity Plus: MyoF Assay (AID 2284267); details: primary human lung fibroblasts;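 further: total protein by SRB absorbance in parallel cultures as cytotoxicity measure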
Summary of the method: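 Human lung fibroblasts, 24 h after chemical dosing; total protein measured by 0.1% sulforhodamine B staining after 10% TCA fixation, read at 560 nm, fitted relative to DMSO baseline.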

[6] = read-out: Matrix Metallopeptidase 1 (MMP1), MMP1 (gene 4312); assay: BSK_MyoF_MMP1: BioMAP Diversity Plus: MyoF Assay for Matrix Metallopeptidase 1 (MMP1) Biomarker Activity (AID 2284268); details: primary human lung fibroblasts
Summary of the method: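 Lung fibroblast cultures were dosed with test chemicals and, after 24 h, MMP1 levels were measured by ELISA; responses were referenced to DMSO and analysed for increases.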

[7] = read-out: TIMP metallopeptidase inhibitor 1 (TIMP1), TIMP1 (gene 7076); assay: BSK_MyoF_TIMP1: BioMAP Diversity Plus: MyoF Assay for TIMP metallopeptidase inhibitor 1 (TIMP1) Biomarker Activity (AID 2284269); details: primary human lung fibroblasts
Summary of the method: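 Primary human lung fibroblasts, MyoF multiplex system; chemical exposure 24 h; TIMP-1 by ELISA; positive fitting direction vs DMSO control.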

[8] = read-out: Matrix Metallopeptidase 1 (MMP1), MMP1 (gene 4312); assay: BSK_BF4T_MMP1: BioMAP Diversity Plus: BF4T Assay for Matrix Metallopeptidase 1 (MMP1) Biomarker Activity (AID 2284270); details: primary human bronchial epithelial cells with fibroblasts
Summary of the method: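 Co-culture of human bronchial epithelial cells and dermal fibroblasts; MMP-1 levels measured by ELISA 24 hours after chemical dosing, relative to DMSO. Cytotoxicity checked in parallel cultures by SRB total-protein staining.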

[9] = read-out: Matrix Metallopeptidase 3 (MMP3), MMP3 (gene 4314); assay: BSK_BF4T_MMP3: BioMAP Diversity Plus: BF4T Assay for Matrix Metallopeptidase 3 (MMP3) Biomarker Activity (AID 2284271); details: primary human bronchial epithelial cells with fibroblasts
Summary of the method: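 Co-culture of human bronchial epithelial cells and dermal fibroblasts dosed 24 h; MMP-3 measured by ELISA, positive-direction fit versus DMSO. Cytotoxicity tracked by SRB total-protein staining (560 nm) in parallel cultures.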

[10] = read-out: Tissue plasminogen activator (tPA), PLAT (gene 5327); assay: BSK_BF4T_tPA: BioMAP Diversity Plus: BF4T Assay for Tissue plasminogen activator (tPA) Biomarker Activity (AID 2284272); details: primary human bronchial epithelial cells with fibroblasts
Summary of the method: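 tPA level quantified by ELISA at 24 h post-treatment in bronchial epithelial/dermal fibroblast co-cultures, gain of signal scored against DMSO baseline. Parallel cultures stained with 0.1% SRB (560 nm) to flag overt cytotoxicity.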

[11] = read-out: Plasminogen Activator Inhibitor-1 (PAI1), SERPINE1 (gene 5054); assay: BSK_BF4T_PAI1: BioMAP Diversity Plus: BF4T Assay for Plasminogen Activator Inhibitor-1 (PAI1) Biomarker Activity (AID 2284273); details: primary human bronchial epithelial cells with fibroblasts
Summary of the method: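 Co-culture of human bronchial epithelial cells and dermal fibroblasts exposed to compound for 24 h. PAI-1 measured by ELISA; activity fitted in positive direction versus DMSO. Parallel SRB staining assessed overt cytotoxicity.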

[12] = BSK_BF4T_SRB: Viability Assessment in the BioMAP Diversity Plus: BF4T Assay (AID 2284274); details: primary human bronchial epithelial cells with fibroblasts;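 on AC50: total cell protein by sulforhodamine B staining as a cytotoxicity measure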
Summary of the method: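 Co-culture of human bronchial epithelial cells and dermal fibroblasts (BioMAP BF4T) exposed 24 h. Total protein by sulforhodamine B staining (0.1% SRB after 10% TCA fixation, 560 nm) in parallel cultures; fitted vs DMSO.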

[13] = read-out: urokinase Plasminogen Activator (uPA), PLAU (gene 5328); assay: BSK_BF4T_uPA: BioMAP Diversity Plus: BF4T Assay for urokinase Plasminogen Activator (uPA) Biomarker Activity (AID 2284275); details: primary human bronchial epithelial cells with fibroblasts
Summary of the method: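 Co-culture of human bronchial epithelial cells and dermal fibroblasts; uPA quantified by ELISA 24 hours after dosing, fitted relative to DMSO. Parallel SRB total-protein staining assessed overt cytotoxicity.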

[14] = read-out: Matrix Metallopeptidase 9 (MMP9), MMP9 (gene 4318); assay: BSK_BF4T_MMP9: BioMAP Diversity Plus: BF4T Assay for Matrix Metallopeptidase 9 (MMP9) Biomarker Activity (AID 2284276); details: primary human bronchial epithelial cells with fibroblasts
Summary of the method: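 Co-culture of human bronchial epithelial cells and dermal fibroblasts dosed for 24 h; MMP-9 quantified by ELISA and fitted upward versus DMSO. Cytotoxicity monitored in parallel cultures by SRB total-protein staining at the biomarker time point.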

[15] = read-out: Interleukin-8 (IL8), CXCL8 (gene 3576); assay: BSK_IMphg_IL8: BioMAP Diversity Plus: IMphg Assay for Interleukin-8 (IL8) Biomarker Activity (AID 2284277); details: primary human endothelial cells with macrophages
Summary of the method: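 Co-culture of human venular endothelial cells and macrophages exposed to chemicals for 24 h; IL-8 quantified by ELISA and compared against the DMSO baseline, with SRB total-protein staining in parallel cultures for cytotoxicity.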

[16] = read-out: Intercellular Adhesion Molecule 1 (ICAM1), ICAM1 (gene 3383); assay: BSK_BE3C_ICAM1: BioMAP Diversity Plus: BE3C Assay for Intercellular Adhesion Molecule 1 (ICAM1) Biomarker Activity (AID 2284278); details: primary human bronchial epithelial cells
Summary of the method: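 Primary human bronchial epithelial cells in BE3C system, 24 h after chemical dosing; cell-surface ICAM-1 measured by ELISA relative to DMSO. Parallel SRB staining (0.1% SRB after 10% TCA fixation, read at 560 nm) assessed cytotoxicity.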

[17] = read-out: Interleukin-1 alpha (IL1a), IL1A (gene 3552); assay: BSK_BF4T_IL1a: BioMAP Diversity Plus: BF4T Assay for Interleukin-1 alpha (IL1a) Biomarker Activity (AID 2284264); details: primary human bronchial epithelial cells with fibroblasts
Summary of the method: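 Human bronchial epithelial cells co-cultured with dermal fibroblasts, dosed and read at 24 h. Secreted/surface IL-1α quantified by ELISA; gain-of-signal fitted relative to DMSO baseline. Parallel SRB total-protein staining tracked cytotoxicity.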

KRT18 (gene 3875) = assay: BSK_BF4T_Keratin818: BioMAP Diversity Plus: BF4T Assay for Keratin 818 Biomarker Activity (AID 2284266); details: primary human bronchial epithelial cells with fibroblasts
Summary of the method: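 Co-culture of human bronchial epithelial cells and dermal fibroblasts, chemical exposure 24 h. Keratin 8/18 measured by ELISA; positive-direction fit vs DMSO. SRB total protein run in parallel cultures for cytotoxicity.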

Measured: AC50

O=S(=O)(OCC(F)(F)F)C(F)(F)C(F)(F)C(F)(F)C(F)(F)F
inactive: [1] | [2] | [3] | CD90, THY1 (gene 7070) | [4] | Decorin, DCN (gene 1634) | [5] | [6] | [7] | [8] | [9] | [10] | [11] | [12] | [13] | [14] | [15] | [16]

O=C(O)C(F)(F)C(F)(F)C(F)(F)C(F)(F)C(F)(F)C(F)(F)C(F)F
active: [15] 30 µM and 21.7 µM and 32.1 µM
inactive: [1] | [2] | [3] | CD90, THY1 (gene 7070) | [4] | Decorin, DCN (gene 1634) | [5] | [6] | [7] | [8] | [9] | [10] | [11] | [12] | [13] | [14] | [16]

O=C(O)C(F)(F)C(F)(F)C(F)(F)OC(F)(C(F)(F)F)C(F)(F)F
inactive: [1] | [2] | [3] | CD90, THY1 (gene 7070) | [4] | Decorin, DCN (gene 1634) | [5] | [6] | [7] | [8] | [9] | [10] | [11] | [12] | [13] | [14] | [15] | [16]
active: [1] 5.77 µM | [9] 39.5 µM | [15] 16.1 µM

CN(C(=O)C(F)(F)C(F)(F)C(F)(F)F)[Si](C)(C)C
inactive: [1] | [2] | [3] | CD90, THY1 (gene 7070) | [4] | [17] | Decorin, DCN (gene 1634) | [5] | [6] | [7] | [8] | [9] | [10] | [11] | [12] | [13] | [14] | [15] | [16]

O=C(O)C(F)(F)C(F)(F)C(F)(F)OC(F)(F)F
inactive: [1] | [2] | [3] | CD90, THY1 (gene 7070) | [4] | KRT18 (gene 3875) | [5] | [6] | [7] | [8] | [9] | [10] | [11] | [12] | [13] | [14] | [15] | [16]
active: [4] 0.218 µM

O=S(=O)(O)CCC(F)(F)C(F)(F)C(F)(F)C(F)(F)C(F)(F)C(F)(F)C(F)(F)C(F)(F)F
inactive: [1] | [2] | [3] | CD90, THY1 (gene 7070) | [4] | Decorin, DCN (gene 1634) | [5] | [6] | [7] | [8] | [9] | [10] | [11] | [12] | [13] | [14] | [15] | [16]

CCN(CCO)S(=O)(=O)C(F)(F)C(F)(F)C(F)(F)C(F)(F)C(F)(F)C(F)(F)C(F)(F)C(F)(F)F
inactive: [1] | [2] | [3] | CD90, THY1 (gene 7070) | [4] | KRT18 (gene 3875) | [7] | [8] | [9] | [10] | [11] | [12] | [13] | [14] | [15] | [16]
active: [5] 19.4 µM and 23.3 µM | [6] 7.69 µM and 8.4 µM | [7] 30 µM | [9] 24 µM | [10] 13.6 µM | [15] 50.9 µM | [16] 51.6 µM

O=S(=O)(Cl)C(F)(F)C(F)(F)C(F)(F)C(F)(F)C(F)(F)C(F)(F)C(F)(F)C(F)(F)F
inactive: [2] | [3] | CD90, THY1 (gene 7070) | [4] | [5] | [6] | [7] | [8] | [9] | [10] | [13] | [15]
active: [1] 46.5 µM and 43.3 µM | [10] 23.2 µM | [11] 44.9 µM and 44.6 µM | [12] 50.8 µM and 46.8 µM | [13] 30 µM | [14] 49.2 µM and 47.7 µM | [15] 36.7 µM | [16] 54.9 µM and 54.8 µM

O=C(O)C(F)(F)OC(F)(F)C(F)(F)OC(F)(F)C(F)(F)OC(F)(F)F
inactive: [1] | [2] | [3] | CD90, THY1 (gene 7070) | [4] | [5] | [6] | [7] | [8] | [9] | [10] | [11] | [12] | [13] | [14] | [15] | [16]
active: [7] 6.35 µM | [10] 20 µM and 5.38 µM | [15] 5.47 µM and 14.2 µM

— PubChem BioAssay (EPA / NIEHS)
